This is a sample that favours compounds with a hit; in the whole collection about 19% have one here.
IL1B secr inh: qHTS for Inhibitors of Inflammasome Signaling: IL-1-beta AlphaLISA Primary Screen; activity change, % at 57.5 µM; THP-1 LPS/ATP IL-1B secretion, AlphaLISA, 16 h; active compounds read low; AID 743279, 2014; 360,000 tested, 4.7% active; in the data active means activity change below about -50%; inconclusive means mostly about -30% to -49%; further: on the % scale 0 is the no-effect control and ±100 the full control effect
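THP-1 cells pretreated 1 hr with compounds (up to 57.5 uM final), then stimulated with LPS (250 ng/mL final) plus ATP (1.25 mM final); secreted IL-1B measured by AlphaLISA after 16 hr, decreased signal indicating inhibition.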
TGFb inhibitor: qHTS for Inhibitors of TGF-b | HepG2 CAGA-GFP TGF-b/SMAD3 reporter, GFP fluorescence, 18 h; TGF-beta stimulated, 500 pg/mL final | Potency, µM (top dose mostly 46.1 µM), inactives show at the highest dose activity, negative = inhibition, most hits filed as inhibitors | 410,000 tested, 1.2% active; further: potency means the concentration at half of the fitted maximal effect; on the % scale 0 is the no-effect control and ±100 the full control effect; nearly all actives have a fitted effect of over 65% in size
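HEPG2 CAGA-GFP reporter cells (1000/well, DMEM with 1% FBS) received compounds, then recombinant TGF-beta at 500 pg/mL final for 18 hours at 37 degrees C. Per-cell GFP summed per well was normalised to unstimulated and stimulated DMSO controls before curve fitting.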
DT40 TDP1 no CPT: qHTS for Inhibitors of human tyrosyl-DNA phosphodiesterase 1 (TDP1): qHTS in cells in absence of CPT. Potency, µM (top dose mostly 46.2 µM), inactives show at the highest dose activity change, negative = growth inhibition, actives largely listed as inhibitors. DT40 Tdp1-/- hTDP1 cells, no CPT, ATP luminescence, 48 h. 420,000 tested, 15% active; further: potency means the concentration at half of the fitted maximal effect; on the % scale 0 is the no-effect control and ±100 the full control effect; nearly all actives have a fitted effect of over 55% in size
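Readout: luminescence from CellTiter-Glo after 30 min in the dark at RT. Cells: DT40 Tdp1-/- with stable hTDP1, 400/well. Exposure: compounds alone, ≥48 hr, 37 °C.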
HepG2 viability: qHTS for Inhibitors of TGF-b: Cytotox Counterscreen | HepG2 CAGA-GFP viability, ATP luminescence, 18 h | Potency, µM (titrated, usually from 46.1 µM), for the others: at the top dose activity change, negative = cytotoxicity, usual class: cytotoxic | 410,000 tested, 0.76% active; further: potency means the concentration at half of the fitted maximal effect
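CellTiter-Glo luminescence gave cytotoxicity after 18 hours at 37 degrees C. The cells were HepG2 CAGA-GFP in 1% FBS DMEM, stimulated with 500 pg/mL TGF-beta after compound addition. %Activity was normalised to no-cell wells (complete cell-killing) and DMSO (no toxicity), and curves were fitted and classified.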
TDP1 block: qHTS Assay for Inhibitors of Tyrosyl-DNA Phosphodiesterase (TDP1); Tyrosyl-DNA phosphodiesterase 1 (Homo sapiens), Q9NUW8; recombinant TDP1, AlphaScreen DNA substrate cleavage; Potency, µM (highest dose often 130 µM), for inactives: at the top dose activity change, negative = inhibition, most hits filed as inhibitors; 350,000 tested, 0.28% active; further: potency means the concentration at half of the fitted maximal effect; on the % scale 0 is the no-effect control and ±100 the full control effect; nearly all actives have a fitted effect of over 40% in size
Target sequence (Q9NUW8 whole entry, looked up): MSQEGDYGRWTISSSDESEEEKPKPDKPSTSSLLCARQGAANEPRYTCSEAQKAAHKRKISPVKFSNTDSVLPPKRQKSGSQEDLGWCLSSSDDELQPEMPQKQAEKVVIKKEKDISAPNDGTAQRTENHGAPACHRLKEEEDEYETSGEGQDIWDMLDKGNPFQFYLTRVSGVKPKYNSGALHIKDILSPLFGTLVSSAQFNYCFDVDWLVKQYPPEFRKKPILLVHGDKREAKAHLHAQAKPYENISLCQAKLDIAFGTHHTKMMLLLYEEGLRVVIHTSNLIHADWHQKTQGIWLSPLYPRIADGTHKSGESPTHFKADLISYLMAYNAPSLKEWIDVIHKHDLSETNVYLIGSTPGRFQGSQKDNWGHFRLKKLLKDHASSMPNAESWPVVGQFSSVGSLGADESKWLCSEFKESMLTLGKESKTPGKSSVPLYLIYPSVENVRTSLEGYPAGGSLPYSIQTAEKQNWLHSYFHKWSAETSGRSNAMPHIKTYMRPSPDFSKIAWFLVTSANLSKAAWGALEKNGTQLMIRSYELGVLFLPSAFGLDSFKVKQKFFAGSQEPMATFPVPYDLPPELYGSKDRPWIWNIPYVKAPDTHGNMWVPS
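Recombinant E. coli-expressed Tdp1 (1 nM) preincubated with compound 15 min at RT, then 5'-biotin/3'-phosphotyrosine-FITC DNA substrate (15 nM) added for 5 min. AlphaScreen beads (10 ug/ml) added, 10 min RT; tyrosine-FITC cleavage read as signal loss.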
TDP1 cell CPT: qHTS for Inhibitors of human tyrosyl-DNA phosphodiesterase 1 (TDP1): qHTS in cells in presence of CPT; 420,000 tested, 12% active; AID 686979, 2013; Potency, µM (doses to about 46.2 µM), for inactives: top-dose activity change, negative = growth inhibition, hits mostly inhibitors; chicken DT40 Tdp1-/-;hTDP1 cells + 20 nM CPT, ATP luminescence, 48 h; further: potency means the concentration at half of the fitted maximal effect; on the % scale 0 is the no-effect control and ±100 the full control effect; nearly all actives have a fitted effect of over 55% in size
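Chicken DT40 Tdp1-/- cells complemented with human TDP1, 400 cells/well, exposed to compounds plus 20 nM camptothecin for at least 48 h at 37 C; viability read as ATP content by CellTiter-Glo luminescence.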
* hit, by the source's call; i = inactive; ? = inconclusive; nt = not tested or not shown; ! = a repeat was not active; [ ] = dose if it differs, or a comment. Unless noted, the call rests on the fitted dose curve; in most records, active means well fitted curve in the direction sought with a large enough effect; inconclusive means small, poorly fitted or top-dose-only effect, or another doubt; inactive means no such curve, though single readings can be large; an effect the other way counts as inactive or inconclusive.

SMILES | IL1B secr inh | TGFb inhibitor | DT40 TDP1 no CPT | HepG2 viability | TDP1 block | TDP1 cell CPT
O=C1OCC(c2ccccc2)=C1c1ccccc1[N+](=O)[O-] | 32 | 0% | ? | 0% | 3% | -10%
COc1ccc(OC)c(NC(=O)Nc2nc(CN(C)C)cs2)c1 | -3 | 26% | -23% | 0% | nt | -26%
CCOc1ccccc1NC(=O)Cn1c(=O)nc(-c2ccccc2F)c2cc(Cl)ccc21 | nt | -5% | 21µM* | -12% | -1% | ?
CCOC(=O)c1sc(NC(=O)Nc2ccccc2)cc1C | -117* | ? | 26µM* | -87% | -4% | 23µM*
CCOc1ccc(S(=O)(=O)NCc2ccncc2)cc1NC(=O)c1ccccc1 | -9 | ? | 1.2µM* | 6% | nt | 3.7µM*
CC(C)CC1C(=O)N(Cc2cn(CCC3OCCO3)nn2)CCS(=O)(=O)N1Cc1ccc(-c2ccc(Cl)c(Cl)c2)cc1 (centres undefined) | -26 | 11µM* | 5.2µM* | -56% | nt | 8.2µM*
CCn1ncc(/C=N\NC(=O)c2cc(-c3ccc(C)cc3C)nc3ccccc23)c1C | 0 | 3% | ? | -4% | 8% | ?
CCCCCn1c(CN2CCN(c3cccc(Cl)c3)CC2)nc2c1c(=O)[nH]c(=O)n2C | -23 | ? | ? | -71% | 4% | 21µM*
COc1cc2nc(NC(=O)c3ccc(S(=O)(=O)N4CCCC4)cc3)sc2cc1OC | nt | ? | -15% | -40% | 6% | -13%
O=C(NNC(=O)C1CC1c1ccccc1)c1ccccc1F (centres undefined) | 7 | -2% | 17% | 2% | 2% | 1%
Cc1oc(-c2ccc(Cl)cc2)nc1CSCC(=O)NC1CCN(Cc2ccccc2)CC1 | -61* | ? | ? | -21% | 3% | ?
Cc1cccc(-n2nc(C)c(C(=O)Nc3cc(C)ccc3C)c2-n2cccc2)c1 | nt | -15% | ? | -54% | 5% | ?
CCOc1cc(C(=O)Nc2cc(C)ccn2)cc(OCC)c1OCC | -2 | -1% | ? | -19% | 2% | 18µM*
Cc1cccc(N(C(=O)c2snc(C(N)=O)c2N)C(C(=O)NCC2CCCO2)c2c[nH]c3ccccc23)c1 (centres undefined) | ? | 6% | ? | 1% | nt | ?
COc1ccc(C2C(Oc3ccccc3)C(=O)N2c2cc(C)ccc2C)cc1OC (centres undefined) | ? | 9% | -4% | -20% | 0% | 0%
COC1=CC(=O)C(C(=O)c2ccccc2)=CC1=O | nt | nt | 5.8µM* | nt | 1%[56.1 µM] | ?
CCc1nc2ccc(C(=O)NCCc3ccc(OC)c(OC)c3)cc2nc1CC | -26 | 1% | 23µM* | -5% | 7% | 16µM*
C[C@]12c3[nH]c4ccc(Cl)cc4c3CCN1C(=O)[C@@H](CC(=O)NCCc1ccccn1)C[C@@H]2C(=O)N1CCOCC1 | -27 | -21% | -29% | 9% | 0%[56.1 µM] | ?
CC(C)(C)C1CCNC(=O)CC1 (centres undefined) | 3 | -9% | 1% | -35% | nt | -7%
CCN(CC)C(=O)c1cc2cc(Br)ccc2oc1=O | 10 | -12% | -7% | 7.1µM* | -6% | 1%
Cc1ccc(N(C)C(=O)c2cnc(N3CCOCC3)c3ccccc23)cc1C | nt | 2% | ? | -17% | 4% | 23µM*

From PubChem
